Hits are enriched below; roughly 1.8% of the tested compounds scored in any of these assays.
GRK2 aptamer HTS: compounds blocking aptamer binding on GRK2 – biochemical, human GRK2, bead flow cytometry, HTS, primary screen | Beta-adrenergic receptor kinase 1 (Homo sapiens), P25098 | FAM-aptamer displacement from GRK2 | inhibition of aptamer binding, % at 10 µM | 330,000 tested, 0.59% active;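 active = inhibition of aptamer binding above 40%, roughly 3 SD of noise, on plates passing a quality check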;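 also: median bead fluorescence of bound FAM aptamer so fluorescent compounds give negative values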
VLA-4 inh: inhibition in human VLA-4 binding assay, primary screen, VLA-4 allosteric modulator project, MLPCN library, flow cytometry, VLA-4 expressing cells. Integrin alpha-4 (Homo sapiens), P13612. ligand binding flow cytometry. inhibition, % (about 7 µM as worked out from the volumes in the protocol). 330,000 tested, 0.2% active
LANA-H2A inh: blockers of LANA interaction with H2A/H2B – biochemical, FP readout, HTS, primary screen; inhibition, % (concentration not given with the values); 320,000 tested, 0.6% active; Protein LANA1 (Human herpesvirus 8 type P (isolate GK18)), Q9QR71; AID 2629, 2010; cell-free LANA-H2A/H2B peptide, fluorescence polarization; in the data active = inhibition mostly above about 10%, no sharp cut-off; inactive = mostly below about 6.7%
Target sequence (Q9QR71 whole entry, looked up): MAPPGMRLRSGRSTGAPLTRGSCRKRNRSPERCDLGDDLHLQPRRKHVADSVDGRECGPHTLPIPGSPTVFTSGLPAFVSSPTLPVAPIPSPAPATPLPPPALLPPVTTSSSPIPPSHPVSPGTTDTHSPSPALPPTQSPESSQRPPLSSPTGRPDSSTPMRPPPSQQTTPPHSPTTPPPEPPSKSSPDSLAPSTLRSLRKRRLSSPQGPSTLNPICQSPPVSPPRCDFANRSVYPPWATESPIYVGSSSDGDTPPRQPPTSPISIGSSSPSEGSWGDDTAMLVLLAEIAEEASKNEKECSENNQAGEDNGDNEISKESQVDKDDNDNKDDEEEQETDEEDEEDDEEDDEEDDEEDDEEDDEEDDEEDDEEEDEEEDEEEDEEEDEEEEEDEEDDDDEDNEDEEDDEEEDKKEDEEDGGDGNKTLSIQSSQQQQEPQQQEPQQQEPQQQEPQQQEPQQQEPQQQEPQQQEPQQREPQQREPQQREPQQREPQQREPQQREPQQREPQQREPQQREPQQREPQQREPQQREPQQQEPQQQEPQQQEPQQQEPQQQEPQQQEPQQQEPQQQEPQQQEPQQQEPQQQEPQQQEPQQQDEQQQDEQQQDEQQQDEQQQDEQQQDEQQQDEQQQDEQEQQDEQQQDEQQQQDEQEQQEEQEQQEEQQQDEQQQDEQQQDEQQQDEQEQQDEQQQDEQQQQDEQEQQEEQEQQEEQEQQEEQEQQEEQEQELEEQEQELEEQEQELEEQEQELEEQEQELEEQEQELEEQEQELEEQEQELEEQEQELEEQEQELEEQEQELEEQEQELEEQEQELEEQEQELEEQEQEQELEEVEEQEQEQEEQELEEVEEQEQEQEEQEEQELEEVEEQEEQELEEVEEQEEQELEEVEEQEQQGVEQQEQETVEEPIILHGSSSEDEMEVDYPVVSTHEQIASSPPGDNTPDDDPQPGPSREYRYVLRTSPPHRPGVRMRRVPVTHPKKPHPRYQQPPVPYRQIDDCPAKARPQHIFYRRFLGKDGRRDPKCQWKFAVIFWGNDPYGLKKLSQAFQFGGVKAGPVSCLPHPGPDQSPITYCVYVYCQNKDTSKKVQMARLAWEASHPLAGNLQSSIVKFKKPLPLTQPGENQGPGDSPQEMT
HDAC3 inhib: HDAC3 deacetylase inhibitors, primary screen, biochemical, fluorescence, cell-free homogeneous. recombinant HDAC3, fluorogenic peptide/trypsin coupled. Histone deacetylase 3 (Homo sapiens), O15379. inhibition, % at 8.3 µM. 320,000 tested, 0.15% active. AID 2718, 2010; in the data active = inhibition above about 26%, passing the limit was not always enough; inconclusive = no clear call, values can overlap the other calls
Pemphigus Ab inh: inhibitors of pemphigus antibody binding to DSG3, primary screen, biochemical, bead-based, flow cytometry, scFv-GFP. Desmoglein-3 (Homo sapiens), P32926. DSG3-coupled beads, scFv-anti-DSG3-GFP binding; hits give low values. binding (percent of control), % at 10 µM. 310,000 tested, 0.48% active;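 active = binding more than 3 SD below its plate's average and above zero; inconclusive = below that plate limit but binding exactly zero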;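 also: hits lower antibody fragment binding to DSG3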
PKD1 kinase inh: inhibitors of human PKD1 kinase, biochemical, fluorescence polarization | inhibition, % (no concentration beside the values) | 200,000 tested, 0.056% active | PKD1 kinase fluorescence polarization assay | Serine/threonine-protein kinase D1 (Homo sapiens), Q15139 | AID 797, 2007
* hit, by the source's call; ? = inconclusive; nt = not tested or not shown. Rule as the data show it, unless noted: active = inhibition above about 50%; inactive = the rest.

SMILES	GRK2 aptamer HTS	VLA-4 inh	LANA-H2A inh	HDAC3 inhib	Pemphigus Ab inh	PKD1 kinase inh
O=[N+]([O-])c1ccc(S(=O)(=O)N/N=C/c2ccsc2)cc1	0	3	-1	0	102	nt
CCNC(=S)N(CCCN(C)C)Cc1cc2cc3c(cc2[nH]c1=O)OCCO3	4	0	2	-2	108	nt
O=C1N[C@H]2CC=C[C@H]2Nc2ccccc21	4	nt	nt	nt	68*	nt
CC1CCc2c(sc3ncn(CC(=O)N4CCCCC4)c(=O)c23)C1 (centres undefined)	1	3	-1	2	84	4
O=C(/C=C/c1ccc(F)cc1)OCC(=O)c1ccc[nH]1	0	-16	86*	2	100	nt
CCOC(=O)CN1C(=O)N(CC(=O)OCC)C(c2ccccc2)(c2ccccc2)C1=O	0	15	-2	-5	113	nt
CC(=O)N=c1sc(S(N)(=O)=O)nn1C	0	31	0	12	-12*	0
COc1cccc(Sc2ccccc2/C=N/NC(N)=O)c1	0	-7	-1	-8	38*	2
CC(CNC(=S)Nc1cc(F)cc(F)c1)CSc1ccc(Cl)cc1 (centres undefined)	1	2	1	11	98	-4
O=S(=O)(C=C(c1ccccc1)c1ccccc1)c1ccccc1	0	0	15*	1	119	2
Fc1ccc(N2CCN(c3nc(CN4CCOCC4)nc4scc(-c5ccccc5)c34)CC2)cc1	4	10	2	-2	106	-3
CCC1CSC(Nc2ccc(C(=O)/C=C/c3ccc(OC)c(OC)c3)cc2)=N1 (centres undefined)	48*	-7	3	-2	113	0
Cc1ccc(NC(=O)c2ccc(OC(=O)c3ccco3)cc2)cc1	8	7	0	-2	87	-9
CC(=O)c1ccc(NC(=O)Cn2cnc(S(=O)(=O)N3CCc4ccccc43)c2)cc1	1	24	2	3	79*	nt
CCOC(=O)C1=C(COC(=O)Cc2ccc(Br)cc2)NC(=O)NC1C (centres undefined)	0	7	0	2	110	nt
CCOc1ccc(-c2nc(N)ncc2Oc2cccc(OC)c2)c(O)c1	3	-20	1	27*	101	-2
CC(C)(C)[C@]1(O)CCN2C[C@H]3c4ccccc4CCc4cccc(c43)[C@@H]2C1	4	4	24*	-4	98	-5
COc1ccccc1-n1cnnc1SCC(=O)NCC1CCCO1 (centres undefined)	6	6	2	-6	99	-2
C=C(C(=O)Oc1ccccc1C(C)(C)C)c1ccccc1	0	55*	0	3	nt	nt
CSc1nc(-c2ccco2)nn1C(=O)c1ccc(C)cc1	0	-35	2	?	105	-4
CCOc1ccccc1NC(=O)CN1CCCCCC1	0	8	1	-4	103	nt
O=C1CC(c2ccccc2)c2ccc(O)cc2O1 (centres undefined)	3	-4	-1	2	107	4
CC(C)[C@H](NS(=O)(=O)c1ccccc1)C(=O)OCC(=O)Nc1cccc(S(N)(=O)=O)c1	71*	31	2	11	nt	nt
O=[N+]([O-])/C=C/c1cn(Cc2ccccc2)c2ccccc12	5	18	-2	4	100	-18
Cc1ccc(-c2csc3ncn(CC#N)c(=O)c23)cc1	0	7	-1	-6	100	-9
SMILES	GRK2 aptamer HTS	VLA-4 inh	LANA-H2A inh	HDAC3 inhib	Pemphigus Ab inh	PKD1 kinase inh
N#CC1=C(N)C(C#N)(C#N)[C@H](c2ccoc2)[C@H]2CN(Cc3ccccc3)CC=C12	0	-19	23*	2	100	12
CC(C)C1Nc2c(O)cc(Cl)c([N+](=O)[O-])c2C2C=CCC21 (centres undefined)	nt	nt	nt	nt	94	1
COc1ccccc1N1C(=N)S/C(=C\c2ccc(-c3ccccc3C(=O)O)o2)C1=O	44*	-7	0	8	127	-2
CN(CC(=O)Nc1ccc(Cl)c(C(F)(F)F)c1)C(=O)c1cn2ccccc2n1	2	-5	nt	nt	103	nt
O=C(/C=C/c1ccc(Cl)cc1)N1CCN(Cc2ccccc2)CC1	44*	0	5	9	95	nt
COc1ccc(N2CCN(C(=O)COCc3cc(-c4ccc5c(c4)OCO5)on3)CC2)cc1	0	9	6	?	71*	nt
C#CCOCCOCCOCCNc1nc(N2CCOCC2)nc(N2CCN(C(=O)[C@H](CCC(=O)O)n3cc(C(N)[C@H](C)CC)nn3)CC2)n1 (some centres undefined)	3	-20	1	1	104	2
COc1cccc(OCCOc2c(OC)cccc2OC)c1	0	5	14*	1	112	-6
C[C@H](CO)N1C[C@H](C)[C@@H](CN(C)C(=O)Nc2ccccc2)Oc2ccc(NC(=O)Nc3ccc4c(c3)OCO4)cc2C1=O	1	-6	-3	5	104	nt
COc1ccc(Cl)cc1NC(=O)CN(C)C(=O)C1COc2ccccc2O1 (centres undefined)	4	4	-9	3	123	nt
CC1(C)Cc2cccc(OCC(=O)Nc3ccccc3C(F)(F)F)c2O1	2	-11	-2	4	77*	nt
CC(C)(C)C(=O)Nc1ccc(C(=O)N/N=C/c2ccccc2OC(=O)c2ccc(Cl)cc2)cc1	4	0	-4	4	102	0
CN1CCN(/N=C/c2c3ccccc3c(Cl)c3ccccc23)CC1	0	57*	-2	7	114	-2
CCc1ccc(N(C(C)=O)c2nc(CCl)cs2)cc1	1	4	0	?	87*	-10
NS(=O)(=O)c1ccc(CCNS(=O)(=O)c2ccc3c(c2)NC(=O)CO3)cc1	6	28	-8	-1	108	nt
Cc1nc(Nc2ccccc2O)c2oc3ccccc3c2n1	0	-1	3	-5	80*	nt
O=C(O)CCc1ccc(-c2ccc(F)cc2)n1CC1CCCO1 (centres undefined)	3	-3	37*	-16	95	-4
NS(=O)(=O)c1cccc(C(=O)NC2CCSc3ccccc32)c1 (centres undefined)	0	7	-1	0	nt	nt

Source: PubChem
